A short description of test [1]: BSK_3C_TissueFactor: BioMAP Diversity Plus: 3C Assay for Tissue Factor Biomarker Activity (AID 2282997). As to conditions: BioMAP 3C HUVEC, tissue factor biomarker readout; actives raise or lower the signal. Summed up:
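HUVEC were treated 24 h, then surface tissue factor measured by ELISA and fitted bidirectionally against DMSO. Parallel SRB total-protein staining assessed overt cytotoxicity at the same time point.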

Test [2] is described as follows: BSK_3C_uPAR: BioMAP Diversity Plus: 3C Assay for Urokinase-type plasminogen activator receptor (uPAR) Biomarker Activity (AID 2282998). To be noted: BioMAP 3C HUVEC, uPAR biomarker ELISA; actives raise or lower the signal. In short, it runs like this: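 Primary human umbilical vein endothelial cells, 3C system; surface uPAR measured by ELISA 24 h after dosing. Cytotoxicity via SRB total protein in parallel cultures; bidirectional fit against DMSO.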
Background: An ELISA detects its analyte on a solid surface through an enzyme-linked reagent.

The nature of test [3]: BSK_3C_VCAM1: BioMAP Diversity Plus: 3C Assay for Vascular cell adhesion molecule 1 (VCAM1) Biomarker Activity (AID 2282999). As to conditions: BioMAP 3C HUVEC, VCAM1 ELISA, cytokine-stimulated; actives raise or lower the signal. In short, it runs like this:
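Human umbilical vein endothelial cells (3C system), biomarker read by ELISA 24 h after dosing; bidirectional fit against DMSO baseline. Cytotoxicity tracked by SRB total-protein staining in parallel cultures at biomarker time.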

A short description of test [4]: BSK_4H_Eotaxin3: BioMAP Diversity Plus: 4H Assay for Eotaxin 3 Biomarker Activity (AID 2283000). As to conditions: primary human endothelial cells (HUVEC); actives raise or lower the signal. Summed up:
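Eotaxin-3 (CCL26) levels were measured by ELISA in HUVEC primary cultures 24 h post-dosing. Gain or loss of signal was fitted in both directions, with DMSO serving as baseline and negative control.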

Read-out in test [5]: Intercellular Adhesion Molecule 1 (ICAM1), ICAM1 (gene 3383)
The test is described as follows: BSK_3C_ICAM1: BioMAP Diversity Plus: 3C Assay for Intercellular Adhesion Molecule 1 (ICAM1) Biomarker Activity (AID 2283003). To be noted: primary human endothelial cells (HUVEC); actives raise or lower the signal. Summed up: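 Human vascular endothelial primary cells, 3C conditions, 24 h treatment. ICAM-1 by ELISA.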

Test [6] can be described thus: BSK_3C_Proliferation: Cell Proliferation Assessment in the BioMAP Diversity Plus: 3C Assay (AID 2283006).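 Note: potency may reflect either rise or fall in cell number versus DMSO.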 To be noted: primary human endothelial cells (HUVEC). Summed up: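 Proliferation of human vascular endothelial primary cells after 48 h dosing, quantified as SRB-stained protein at 560 nm relative to DMSO.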
Read-out in test [7]: E-selectin (Homo sapiens) (UniProt P16581)
Description: BSK_3C_Eselectin: BioMAP Diversity Plus: 3C Assay for Eselectin Biomarker Activity (AID 2283015).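 Note: cell surface E-selectin protein quantified by ELISA 24 h after dosing.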 To be noted: primary human endothelial cells (HUVEC); actives raise or lower the signal. In short, it runs like this:
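Primary human umbilical vein endothelial cells (3C system), read 24 h after compound addition; E-selectin measured by ELISA. Bidirectional curve fitting against DMSO baseline; cytotoxicity by parallel SRB total-protein staining.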

Read-out in test [8]: Interleukin-1 alpha (IL1a), IL1A (gene 3552)
The test is described as follows: BSK_BE3C_IL1a: BioMAP Diversity Plus: BE3C Assay for Interleukin-1 alpha (IL1a) Biomarker Activity (AID 2283016). As to conditions: primary human bronchial epithelial cells; actives raise or lower the signal. In short, it runs like this: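 Cultures of primary human bronchial epithelial cells receive test chemical. After 24 h, IL-1a is quantified by ELISA, while parallel wells are fixed in TCA and SRB-stained for total protein. Changes in either direction are fitted relative to DMSO.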

Read-out in test [9]: Monocyte Chemoattractant Protein-1 (MCP1), CCL2 (gene 6347)
Description: BSK_3C_MCP1: BioMAP Diversity Plus: 3C Assay for Monocyte Chemoattractant Protein-1 (MCP1) Biomarker Activity (AID 2283017). As to conditions: primary human endothelial cells (HUVEC); actives raise or lower the signal. Summed up:
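Human umbilical vein endothelial cells (3C system) exposed to chemicals for 24 h; MCP-1 quantified by ELISA against the DMSO baseline with bidirectional fitting, and parallel SRB staining used to assess cytotoxicity.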

Read-out in test [10]: Monocyte Chemoattractant Protein-1 (MCP1), CCL2 (gene 6347)
The test is described as follows: BSK_4H_MCP1: BioMAP Diversity Plus: 4H Assay for Monocyte Chemoattractant Protein-1 (MCP1) Biomarker Activity (AID 2283018). To be noted: primary human endothelial cells (HUVEC); actives raise or lower the signal. In short, it runs like this:
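Readout: MCP-1 ELISA on compound-treated HUVEC, sampled 24 h post-dosing. Baseline and negative control DMSO; bidirectional fit. Overt toxicity checked alongside by sulforhodamine B protein staining at time of biomarker measurement.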

Read-out in test [11]: Human Leukocyte Antigen - DR isotype (HLADR), HLA-DRA (gene 3122)
Description: BSK_3C_HLADR: BioMAP Diversity Plus: 3C Assay for Human Leukocyte Antigen - DR isotype (HLADR) Biomarker Activity (AID 2283019). As to conditions: primary human endothelial cells (HUVEC); actives raise or lower the signal. In short, it runs like this: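 HUVEC monoculture, HLA-DR measured by ELISA 24 h after chemical dosing. Fitted bidirectionally against DMSO baseline; parallel SRB staining assessed cytotoxicity, with 3C proliferation read by SRB at 48 h.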

Read-out in test [12]: Interleukin-8 (IL8), CXCL8 (gene 3576)
The test is described as follows: BSK_3C_IL8: BioMAP Diversity Plus: 3C Assay for Interleukin-8 (IL8) Biomarker Activity (AID 2283020). To be noted: primary human endothelial cells (HUVEC); actives raise or lower the signal. Summed up:
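Human vascular endothelial cells (umbilical vein) in the 3C system; IL-8 level detected by ELISA at 24 h post-dose, with DMSO as baseline.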

Read-out in test [13]: Monokine induced gamma interferon (MIG), CXCL9 (gene 4283)
The test is described as follows: BSK_3C_MIG: BioMAP Diversity Plus: 3C Assay for Monokine induced gamma interferon (MIG) Biomarker Activity (AID 2283021). To be noted: primary human endothelial cells (HUVEC); actives raise or lower the signal. Summed up: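 After 24 h of treatment, human umbilical vein endothelial cultures (3C system) had their MIG biomarker level determined by ELISA, with DMSO serving as negative control.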

Test [14] in a line: BSK_3C_SRB: Viability Assessment in the BioMAP Diversity Plus: 3C Assay (AID 2283023).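 Note: fitted both ways against DMSO so a hit may be signal rise or drop.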 As to conditions: primary human endothelial cells (HUVEC). Summed up:
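Human umbilical vein endothelial cells in the 3C system, treated 24 h. Total protein measured by 0.1% sulforhodamine B staining after 10% TCA fixation, read at 560 nm; bidirectional fit versus DMSO.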

Read-out in test [15]: Matrix Metallopeptidase 1 (MMP1), MMP1 (gene 4312)
Description: BSK_BE3C_MMP1: BioMAP Diversity Plus: BE3C Assay for Matrix Metallopeptidase 1 (MMP1) Biomarker Activity (AID 2283024). As to conditions: primary human bronchial epithelial cells; actives raise or lower the signal. In short, it runs like this: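 Dose cells, wait 24 h, run MMP1 ELISA; cells are human bronchial epithelial primaries. Both increases and decreases relative to DMSO counted.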

Read-out in test [16]: Pselectin, SELP (gene 6403)
The test is described as follows: BSK_4H_Pselectin: BioMAP Diversity Plus: 4H Assay for Pselectin Biomarker Activity (AID 2283026). To be noted: primary human endothelial cells (HUVEC); actives raise or lower the signal. In short, it runs like this: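 Human vascular endothelium from umbilical vein; P-selectin measured by ELISA at 24 h post-dose, with cytotoxicity checked by sulforhodamine B total-protein staining in parallel cultures (0.1% SRB after 10% TCA fixation, read at 560 nm).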

Test [17] is described as follows: BSK_4H_SRB: Viability Assessment in the BioMAP Diversity Plus: 4H Assay (AID 2283027).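 Note: cells exposed to compound for 24 h before staining.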 To be noted: primary human endothelial cells (HUVEC). In short, it runs like this: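 Human umbilical vein endothelial cells, 24 h after chemical dosing; total protein measured by 0.1% sulforhodamine B staining after 10% TCA fixation, read at 560 nm. Bidirectional fitting against DMSO.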

A short description of test [18]: BSK_BE3C_SRB: Viability Assessment in the BioMAP Diversity Plus: BE3C Assay (AID 2283028). To be noted: primary human bronchial epithelial cells. In short, it runs like this: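 Human bronchial epithelial primary cells in confluent culture, 24 h after chemical dosing; total protein by 0.1% SRB staining after 10% TCA fixation, read at 560 nm. Bidirectional fitting versus DMSO baseline.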

Read-out in test [19]: Thrombomodulin, THBD (gene 7056)
Description: BSK_3C_Thrombomodulin: BioMAP Diversity Plus: 3C Assay for Thrombomodulin Biomarker Activity (AID 2283029). As to conditions: primary human endothelial cells (HUVEC); actives raise or lower the signal. Summed up: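 Thrombomodulin ELISA, human primary HUVEC, 24 h post-dose; data fitted in both directions relative to DMSO.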

Read-out in test [20]: Vascular endothelial growth factor receptor 2 (Homo sapiens) (UniProt P35968)
Description: BSK_4H_VEGFRII: BioMAP Diversity Plus: 4H Assay for Vascular endothelial growth factor receptor 2 (VEGFR2) Biomarker Activity (AID 2283031).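 Note: cell-surface VEGFR2 protein level quantified by ELISA.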 As to conditions: primary human endothelial cells (HUVEC); actives raise or lower the signal. Summed up:
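Primary human umbilical vein endothelial cells (4H system), 24 h exposure; cell-surface VEGFR2 measured by ELISA. Bidirectional fitting versus DMSO; cytotoxicity checked in parallel by SRB total-protein staining.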

Several values for one entry are separate records, joined by “and”; a condition that tells them apart may be missing. Equal entries are not always repeated. More than one record can exist for a structure, and the calls need not agree. Activity calls are given as the source filed them. Rule for the calls: active = hit-call score of the fitted dose curve at least 0.9, where 1 is the maximum; inactive = score below 0.9.

E-selectin (Homo sapiens), sequence (P16581 whole entry, looked up): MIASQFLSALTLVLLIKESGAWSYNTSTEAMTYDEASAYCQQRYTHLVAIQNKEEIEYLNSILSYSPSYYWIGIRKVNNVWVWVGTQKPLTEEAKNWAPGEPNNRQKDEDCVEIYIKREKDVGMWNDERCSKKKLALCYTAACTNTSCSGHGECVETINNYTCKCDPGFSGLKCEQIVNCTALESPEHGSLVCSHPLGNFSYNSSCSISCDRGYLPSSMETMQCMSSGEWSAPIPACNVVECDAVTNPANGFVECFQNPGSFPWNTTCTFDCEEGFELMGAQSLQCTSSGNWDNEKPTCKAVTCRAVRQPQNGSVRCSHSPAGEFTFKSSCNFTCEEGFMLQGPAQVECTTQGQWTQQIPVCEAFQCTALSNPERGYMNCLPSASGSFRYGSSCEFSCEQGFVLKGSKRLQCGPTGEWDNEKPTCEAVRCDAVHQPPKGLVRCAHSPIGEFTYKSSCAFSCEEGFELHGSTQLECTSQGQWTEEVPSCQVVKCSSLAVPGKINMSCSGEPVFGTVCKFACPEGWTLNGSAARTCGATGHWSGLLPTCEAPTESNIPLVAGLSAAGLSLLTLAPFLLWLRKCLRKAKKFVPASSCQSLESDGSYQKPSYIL

Usually AC50 stands for the concentration giving half of the maximal activity seen. On to `[Cd+2].[Cl-].[Cl-]`, for which the AC50 in test [1] is 1 µM (active) and 863 nM (active); in test [4], 35.7 µM (active) and 32.2 µM (active); in test [6], 30.1 µM (active) and 30 µM (active); in test [11], 17 µM (active) and 10.9 µM (active); in [12] it was 20 µM (active); in test [16] it was 4.97 µM (active). Moreover, in [20], the AC50 was 6.83 µM (active). Moreover, the outcome in [2], in test [3], in [5], in [7], in test [8] and in [9] was inactive. In addition, the outcome in test [10], in [12], in test [13], in test [14], in test [15] and in [16] was inactive. Moreover, the outcome in test [17], in test [18] and in test [19] was inactive.

The values are drawn from PubChem BioAssay (EPA / NIEHS).
